This is part of a sample that, as a whole, favours compounds with a hit. Of some 83,000 tested, about 20% had one in any assay.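 Single-concentration screen, 48 h exposure, 96-well plates. Endpoint: percent growth. Below 10 = active.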 Unmarked numbers belong to inactive results. The source made the active and inactive calls.
Key:
Assay in all cases: NCI-60 one-dose screen, 48 h (100 = growth as untreated, 0 = no growth, -100 = all killed)
[1] = system: NCI-H522 lung; settings: 10 µM unless noted
[2] = system: A549/ATCC NSCLC; settings: 10 µM unless noted
[3] = system: COLO 205 colon; settings: 10 µM
[4] = system: SK-MEL-2 melanoma; settings: 10 µM unless noted
[5] = system: EKVX NSCLC; settings: 10 µM unless noted
[6] = system: TK-10 renal; settings: 10 µM unless noted
[7] = system: ACHN renal; settings: 10 µM unless noted
[8] = system: CCRF-CEM leukemia; settings: 10 µM unless noted
[9] = system: SR leukemia; settings: 10 µM
[10] = system: RPMI-8226 leukemia; settings: 10 µM unless noted
[11] = system: OVCAR-5 ovarian; settings: 10 µM unless noted
[12] = system: SK-OV-3 ovarian; settings: 10 µM unless noted
[13] = system: IGROV1 ovarian; settings: 10 µM
[14] = system: HS 578T breast; settings: 10 µM unless noted
[15] = system: NCI/ADR-RES ovarian; settings: 10 µM unless noted
[16] = system: HCT-116 colon; settings: 10 µM unless noted
[17] = system: OVCAR-4 ovarian; settings: 10 µM unless noted
[18] = system: M14 melanoma; settings: 10 µM unless noted

Row | SMILES | growth [1] [%] | growth [2] [%] | growth [3] [%] | growth [4] [%] | growth [5] [%] | growth [6] [%] | growth [7] [%] | growth [8] | growth [9] [%] | growth [10] [%] | growth [11] [%] | growth [12] [%] | growth [13] [%] | growth [14] [%] | growth [15] [%] | growth [16] [%] | growth [17] [%] | growth [18] [%]
1 | CN1C(=O)NC(=O)C(N=Nc2ccc(Cl)cc2)C1=O (centres undefined) | 81.3 | 101 | 137 | 117 | 96.3 | 101 | 87.9 | 106% | 100 | 96.1 | 98.9 | 120 | 129 | 114 | 83.5 | 93.3 |  | 
2 | C=CCc1ccc(OC(=O)Cc2ccccc2)c(OC)c1 | 90.4 | 104 | 103 | 80.6 |  | 110 |  | 101% |  | 106 | 110 | 94.2 |  | 114 | 105 | 105 | 102 | 
3 | O=C(C(=O)N1CCCC1)c1cn(CCCCCn2cc(C(=O)C(=O)N3CCCC3)c3ccccc32)c2ccccc12 | 89.5 | 85.2 | 110 | 114 | 75.5 | 112 | 87.8 | -26.6% (active) |  | 66.2 | 106 | 103 | 98.8 | 94.4 | 84.4 | 94.1 | 73 | 
4 | Nc1cccc(CC(=O)Nc2ccc(S(=O)(=O)F)cc2)c1 | 84.8 | 96.5 | 95.8 | 125 | 104 | 107 | 112 | 2.63% (active) | 96.7 |  | 98.5 | 92.4 |  | 99.1 |  | 96.9 |  | 90.7
